The list is not random: actives were taken first. Their share in the collection is about 19%.
ELG1 repair inh: ELG1-dependent DNA repair inhibition; HEK293T ELG1-luciferase reporter, luminescence, 16 h; DNA damage induced by 5-fluorouridine; Potency, µM (series often up to 46.1 µM), most hits filed as inhibitors; hit rate 2.3% among 330,000; AID 504467; note: nearly all actives have a fitted effect of over 55% in size
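5-Fluorouridine DNA damage + compound/DMSO, 2,000 cells/well, 16 h, 37 °C/5% CO2. ONE-Glo, 30 min RT, luminescence. Readout = decrease in reporter signal.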
HT1080NT lethal: kills 2HG-producing HT-1080-NT fibrosarcoma cells; HT-1080-NT fibrosarcoma viability, CellTiter-Glo ATP luminescence, 48 h; hit rate 1.6% among 360,000; Potency, µM (top dose mostly 46.1 µM), actives largely listed as cytotoxic;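 note: NT is the 2HG producing partner of a matched IDH1 knockdown line; nearly all actives have a fitted effect of over 55% in size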
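A 48-hour cytotoxicity screen used HT-1080-NT cells plated 2 hours before compound delivery. ATP-based CellTiter-Glo luminescence measured viability, normalized to DMSO and no-cell controls.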
IL1B secr inh: blocks inflammasome-driven IL-1 beta release; THP-1 LPS/ATP IL-1B secretion, AlphaLISA, 16 h; hits give low values; hit rate 4.7% among 360,000; activity change, % at 57.5 µM; in the data active = activity change below about -50%; inconclusive = mostly about -30% to -49%
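THP-1 cells pretreated 1 hr with compounds (up to 57.5 uM final), then stimulated with LPS (250 ng/mL final) plus ATP (1.25 mM final); secreted IL-1B measured by AlphaLISA after 16 hr, decreased signal indicating inhibition.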
DT40 TDP1 no CPT: qHTS for Inhibitors of human tyrosyl-DNA phosphodiesterase 1 (TDP1): qHTS in cells in absence of CPT; DT40 Tdp1-/- hTDP1 cells, no CPT, ATP luminescence, 48 h; Potency, µM (titrated, usually from 46.2 µM), actives largely listed as inhibitors; hit rate 15% among 420,000; AID 686978, 2013; note: nearly all actives have a fitted effect of over 55% in size
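Stably hTDP1-transfected Tdp1-null chicken DT40 cells were treated with library compounds minus camptothecin and grown for at least 48 hr at 37 °C, after which cellular ATP was quantified by luminescence.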
DT40 TDP1 CPT: DT40-hTDP1 cell growth loss with CPT. chicken DT40 Tdp1-/-;hTDP1 cells + 20 nM CPT, ATP luminescence, 48 h. Potency, µM (highest dose often 46.2 µM), most hits filed as inhibitors. hit rate 12% among 420,000. AID 686979; note: nearly all actives have a fitted effect of over 55% in size
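Chicken DT40 Tdp1-/- cells stably complemented with human TDP1 were seeded at 400 cells/well in medium containing 20 nM camptothecin, exposed to pin-transferred compounds, and grown at 37 °C for at least 48 hr. Viability was read as ATP luminescence.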
HT1080 IDH1KD tx: HT-1080 IDH1 knockdown cell toxicity (counter line); HT-1080 IDH1 knockdown viability, ATP luminescence, 48 h; Potency, µM (series often up to 46.1 µM), usual class: cytotoxic; hit rate 2% among 360,000; AID 686971
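IDH1KD HT-1080 cells, 750/well, RPMI + 5% FBS; compound pinned after 2 h settling; 48 h, 37 °C; CellTiter-Glo luminescence; % activity normalised to DMSO and no-cell wells; curves fitted, classed by r2 and efficacy.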
Hits are given with their value; i = inactive; ? = inconclusive; nt = not tested or not shown; [ ] = dose if it differs, or a comment. Unless noted, calls come from the whole dose curve; as a rule, active = well fitted curve in the direction sought with a large enough effect; inconclusive = small, poorly fitted or top-dose-only effect, or another doubt; inactive = no such curve, though single readings can be large; an effect the other way counts as inactive or inconclusive.

SMILES	ELG1 repair inh	HT1080NT lethal	IL1B secr inh	DT40 TDP1 no CPT	DT40 TDP1 CPT	HT1080 IDH1KD tx
COc1ccc(CCNC(=O)CCn2c(=O)c3ccccc3n(Cc3c(C)cc(C)cc3C)c2=O)cc1OC	nt	nt	nt	i	i	nt
CCN(CC)S(=O)(=O)c1cccc(S(=O)(=O)N2CCCCC2)c1	i	i	i	i	i	i
COC(=O)c1scc(-c2ccc(C)cc2)c1S(=O)(=O)Nc1ccc(N(C)C)cc1	nt	nt	nt	15µM	16µM	nt
Cc1cc(NC(=O)CSc2nc(-c3cccs3)nc3ccccc23)no1	i	5.8µM	i	1.8µM	2.3µM	5.2µM
Cc1ccc(NC(=O)c2ccc(S(=O)(=O)N(C)c3ccccc3)cc2)cc1S(=O)(=O)N1CCOCC1	nt	i	i	?	23µM	i
OCCc1ccc(O)c(-n2nc3ccccc3n2)c1	?	i	i	i	i	i
CC(C)(C)OC(=O)N1CCN(C(=O)Nc2ccc3c(c2)OCCO3)CC1	i	i	i	i	i	i
O=[N+]([O-])c1nn(-c2ccc3c(c2)OCCO3)n(O)c1=NCCCO	?	i	i	21µM	15µM	i
O=C(NC(=S)Nc1ccc2[nH]c(=O)[nH]c2c1)c1ccccc1[N+](=O)[O-]	?	i	i	i	i	i
O=S(=O)(Nc1cccc2cccnc12)c1ccccc1	i	25.9µM	-104.3	8.2µM	13µM	23.1µM
COc1ccc(CNC(=O)C(=O)NCC2CCCO2)cc1 (centres undefined)	?	i	i	20.6µM	16.4µM	i
O=c1ccn([C@@H]2O[C@H](CNCc3ccccc3OCc3ccc(Cl)cc3Cl)[C@@H](O)[C@H]2O)c(=O)[nH]1	nt	i	i	?	21µM	i
Nc1cc(Cl)ccc1C(=O)OCC(=O)N1CCCCCC1	i	i	?	i	i	i
CC[C@]12c3[nH]c4ccccc4c3CCN1C(=O)C(CC(=O)NCCC1=CCCCC1)C[C@@H]2C(=O)N1CCN(C(=O)c2ccco2)CC1 (some centres undefined)	?	i	?	?	?	i
CC(C)OC(=O)c1c(NC(=O)c2cccc(C(F)(F)F)c2)sc2c1CCCC2	nt	nt	nt	i	i	nt
Cn1ncc(Br)c1NC(=O)c1cc(Cl)cc(Cl)c1	i	i	i	i	i	i
COc1ccc(NC(=O)Cn2nnc(C(=O)NCc3ccc4c(c3)OCO4)c2N)cc1	?	i	i	i	i	i
COc1ccc(N2CCN(CCCNC(=O)CCC(=O)N3CCOc4ccc(Cl)cc43)CC2)cc1	i	?	i	?	?	?
CCCN1CCN(CCCNC(=O)c2ccc3nc(N4CCCCC4)sc3c2)CC1	?	i	i	i	i	i
CC(C)NC(=S)N=Nc1c(O)[nH]c2ccc(C(C)C)cc12	i	i	i	5.2µM	5.8µM	i
O=C(Cc1c(F)cccc1Cl)NCc1cccnc1	?	i	i	i	i	i
CCOC(=O)CSC1=C(C#N)C(=O)NC(c2ccc(OC)cc2)S1 (centres undefined)	i	i	i	15µM	15µM	i
O=C1C=C(c2cc3ccccc3s2)C[C@@H](c2ccc(Cl)cc2)C1	?	i	i	?	9.2µM	i
O=C(CN1CCCCCC1)Nc1ccccc1C(=O)Nc1ccccc1	?	i	i	?	?	i
CCOc1ccccc1N1CCN(C(=O)c2ccc3[nH]c4c(c3c2)CCCC4)CC1	i	?	?	?	20.6µM	?
SMILES	ELG1 repair inh	HT1080NT lethal	IL1B secr inh	DT40 TDP1 no CPT	DT40 TDP1 CPT	HT1080 IDH1KD tx
COc1ccccc1CNC(=O)Cn1cc([N+](=O)[O-])ccc1=O	i	i	i	i	i	i
Cc1ccc(CNC(=O)C2(S(=O)(=O)c3ccccc3)CC=CC2)cc1	?	i	i	i	i	i
COc1ccccc1NC(=O)N(C)C[C@H]1Oc2ncc(C#CCN(C)C)cc2C(=O)N([C@H](C)CO)C[C@H]1C	nt	i	i	i	i	i
CCc1nnc(NC(=O)COc2ccc(N(C)S(=O)(=O)c3ccc(C)cc3)cc2)s1	?	i	i	?	i	i
COc1ccc(S(=O)(=O)N2CC(C(=O)O)Oc3ccccc32)cc1 (centres undefined)	i	i	i	i	i	i
COc1cc(NC(=O)Cn2c(=O)n(Cc3ccccc3Cl)c(=O)c3cc(OC)c(OC)cc32)cc(OC)c1	nt	nt	nt	i	i	nt
Clc1ccc2oc3c(Cl)ncnc3c2c1	?	i	-101	6.5µM	18µM	i
O=C(NN=Cc1c(O)ccc2ccccc12)c1ccc2c(c1)OCO2	?	5.8µM	i	2.6µM	5.8µM	5.2µM
COc1ccc2c(c1)-c1nc(-n3ncc(C(=O)NC(C)(C)CO)c3C3CC3)ncc1CC2	nt	nt	nt	?	i[9.04 µM]	nt
Cc1ccc(C(=O)n2c3ccccc3c3ccccc32)cc1	i	?	i	6.5µM	5.8µM	6.5µM
O=C(Cn1ncc2c3ccccc3n(Cc3ccccc3)c2c1=O)NCc1ccccc1	nt	nt	nt	?	i	nt
CCCN1C2CCCC1CC(NC(=S)Nc1cc(C)cc(C)c1)C2 (centres undefined)	i	i	i	?	?	i
COc1ccc(CNC(=O)Cn2nc(N3CCN(c4ccccc4)CC3)ccc2=O)c(OC)c1	nt	nt	nt	14.6µM	?	nt
Cc1cccc(N2CCN(S(=O)(=O)c3cc(C(=O)Nc4ccc(Oc5ccccc5)cc4)ccc3F)CC2)c1C	nt	nt	nt	?	5.2µM	nt
CC(C)C1C(=O)N(Cc2cn(Cc3ccco3)nn2)CCS(=O)(=O)N1Cc1ccc(-c2ccc(F)cc2)cc1 (centres undefined)	nt	?	i	20.6µM	?	?
Fc1ccc2c(-c3cccc(C(F)(F)F)c3)c(-c3ccccc3)ncc2c1	?	i	i	14.6µM	?	i
O=CNc1cc(-c2cccc(F)c2)cn2c(-c3ccc(F)c(Cl)c3)cnc12	nt	i	i	12µM	23µM	?
N#CC(C(=O)NC1CC1)c1nc2ccccc2nc1N1CCCC1 (centres undefined)	?	i	i	?	?	i
c1cnc2nc3c4ccccc4c4ccccc4c3nc2c1	nt	i	?	14.6µM	?	i
CCn1c(SC)nnc1-c1sc2cc(Cl)ccc2c1Cl	i	i	?	?	16µM	i
COc1cc(OC)nc(Nc2nc(C(N)c3ccccc3Cl)cs2)n1 (centres undefined)	nt	?	nt	26µM	?	?

Source: PubChem BioAssay (National Center for Advancing Translational Sciences (NCATS))
